Measured values as given in ChEMBL document CHEMBL1201862, “PubChem BioAssay data set” (2004).
In all, about 400,000 compounds went through this assay and about 2,100 (0.53%) were called active. Not shown: some 14% with an inconclusive outcome. This is one part of a sample in which actives are shown more often than they occur. No rule for the calls is given here.

What follows are compounds tested against Ataxin-2 (Homo sapiens) (UniProt Q99700) (assay: qHTS for Inhibitors of ATXN expression.).
Chain of Ataxin-2 (Homo sapiens) (Q99700 whole entry): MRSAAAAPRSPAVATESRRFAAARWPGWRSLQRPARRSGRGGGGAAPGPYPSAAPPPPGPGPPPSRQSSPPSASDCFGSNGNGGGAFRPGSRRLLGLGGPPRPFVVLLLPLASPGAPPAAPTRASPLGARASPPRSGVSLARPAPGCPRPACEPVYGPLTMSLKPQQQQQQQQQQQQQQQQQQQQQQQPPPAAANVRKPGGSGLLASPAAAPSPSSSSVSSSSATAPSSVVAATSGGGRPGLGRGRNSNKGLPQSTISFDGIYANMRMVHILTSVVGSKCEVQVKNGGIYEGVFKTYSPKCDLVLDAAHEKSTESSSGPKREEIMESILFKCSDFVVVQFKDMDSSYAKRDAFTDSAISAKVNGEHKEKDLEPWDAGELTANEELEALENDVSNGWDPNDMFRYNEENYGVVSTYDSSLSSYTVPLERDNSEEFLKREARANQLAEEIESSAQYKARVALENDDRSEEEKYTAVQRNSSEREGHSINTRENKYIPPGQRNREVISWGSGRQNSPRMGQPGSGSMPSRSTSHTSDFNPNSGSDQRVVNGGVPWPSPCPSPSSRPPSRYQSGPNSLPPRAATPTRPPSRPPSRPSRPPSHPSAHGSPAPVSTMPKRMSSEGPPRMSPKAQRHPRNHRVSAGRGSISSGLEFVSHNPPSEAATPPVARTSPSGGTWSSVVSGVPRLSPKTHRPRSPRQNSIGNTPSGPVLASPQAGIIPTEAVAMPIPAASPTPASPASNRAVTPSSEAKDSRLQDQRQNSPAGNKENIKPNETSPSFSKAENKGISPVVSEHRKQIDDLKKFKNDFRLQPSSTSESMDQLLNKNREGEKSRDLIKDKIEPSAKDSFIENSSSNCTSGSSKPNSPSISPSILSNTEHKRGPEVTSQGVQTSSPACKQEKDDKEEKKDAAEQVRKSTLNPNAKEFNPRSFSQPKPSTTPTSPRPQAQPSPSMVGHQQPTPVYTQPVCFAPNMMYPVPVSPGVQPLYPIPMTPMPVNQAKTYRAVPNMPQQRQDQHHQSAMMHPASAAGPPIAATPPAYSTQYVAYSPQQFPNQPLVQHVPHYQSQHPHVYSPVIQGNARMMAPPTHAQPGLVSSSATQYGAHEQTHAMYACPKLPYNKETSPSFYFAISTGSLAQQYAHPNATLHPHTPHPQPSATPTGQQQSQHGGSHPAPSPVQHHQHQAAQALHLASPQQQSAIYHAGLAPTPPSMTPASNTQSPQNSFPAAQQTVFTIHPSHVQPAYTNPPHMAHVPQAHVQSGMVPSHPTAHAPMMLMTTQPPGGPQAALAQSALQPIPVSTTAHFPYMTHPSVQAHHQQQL
Type: functional
For `CC(=O)Nc1ccc(S(=O)(=O)NC(C)C(=O)NCC(c2ccco2)N2CCCCC2)cc1` (configuration not stated), the Potency was “inactive”. In the case of `CC(C)CC1c2[nH]c3ccccc3c2CCN1C(=O)CCC(=O)N(C)C` (configuration not stated), the Potency is reported as “inactive”. `C=CCNC(=S)N/N=C/c1ccc(-c2ccc(OC)cc2)o1` was tested, and the Potency was “inactive”. For `CC(C)c1ccccc1NC(=O)Nc1nc(C(N)Cc2ccc(C(F)(F)F)cc2)cs1` (configuration not stated), the Potency was 35.5 µM (active). In the case of `CC(=O)NCCNc1nc2c(-c3cccc(C(F)(F)F)c3)nnn2c2ccccc12`, the Potency is reported as “inactive”. For `O=C(N/N=C/c1ccc(-c2ccc([N+](=O)[O-])cc2)o1)C(O)c1ccccc1` (configuration not stated), the Potency was “inactive”. `COc1ccc(OC)c(/C=N\NC(=O)c2cc3c(ccc4ccccc43)o2)c1` was tested, and the Potency was “inactive”. With `O=C(NC1CC1)c1cccc2c1C(=O)c1ccc(N3CCC(Cc4ccccc4)CC3)cc1S2(=O)=O` the Potency was “inactive”. `COCCNC(=O)c1cc2nc3c(c(C(F)(F)F)n2n1)CCc1ccccc1-3` was tested, and the Potency was “inactive”. With `O=C(Oc1ccc2c(-c3ccccc3)cc(=O)oc2c1)C1CCCCC1` the Potency was “inactive”. With `Clc1cccc2sc(N3CCN(c4ccccc4)CC3)nc12` the Potency was “inactive”. With `Cc1nc(=O)c(-c2ccccc2)c(C)n1-c1ccccc1Cl` the Potency was “inactive”. With `CN(C)C(CN=C(S)Nc1cccc(Cl)c1)c1cccnc1` (configuration not stated) the Potency was “inactive”. `Cc1ccccc1Cn1c(CN2CCC(C(=O)NCc3cccnc3)CC2)cc2ccccc21` was tested, and the Potency was 31.6 µM (active). With `Cc1ccc(OCC(=O)N(Cc2ccco2)C2CCS(=O)(=O)C2)cc1C` (configuration not stated) the Potency was “inactive”. For `CCN(CC(=O)N(CC(C)C)c1c(N)n(CC(C)C)c(=O)[nH]c1=O)Cc1nc(O)c2ccccc2n1`, the Potency was “inactive”. `COc1cccc(/C=C/c2nc(C#N)c(N3CCCCCC3)o2)c1` was tested, and the Potency was “inactive”. With `N#CC1=C(N)OC2=C(CC/C2=C\c2ccccc2Cl)C1c1ccccc1Cl` (configuration not stated) the Potency was “inactive”. In the case of `CCN1CCN(c2nc(NCCO)c3ccccc3n2)CC1`, the Potency is reported as “inactive”. In the case of `CCN(CCCn1c(=S)[nH]c2ccc(N3CCOCC3)cc2c1=O)c1ccccc1`, the Potency is reported as “inactive”. With `Cc1ccc(C(=O)Nc2ccc3c(c2)OCO3)cc1NC(=O)c1ccco1` the Potency was “inactive”. For `CCN(CCCNC(=O)c1cc(Nc2ccccc2OC)nc2ccccc12)c1cccc(C)c1`, the Potency was “inactive”. With `Cc1cc(OCC(=O)OCC(=O)NC2CCCCCC2)ccc1Cl` the Potency was “inactive”. With `CSCCC(NC(=O)COc1ccccc1)C(=O)NCCOc1ccccc1` (configuration not stated) the Potency was “inactive”. `CC(=O)Nc1ccc(S(=O)(=O)N2CCN(c3nc(NC4CCCC4)c4ccccc4n3)CC2)cc1` was tested, and the Potency was 31.6 µM (active). With `O=C1OCCN1C(=O)[C@H]1[C@H](c2ccccc2)C(c2ccccc2)=NN1c1ccc(Br)cc1` the Potency was “inactive”. In the case of `O=C(NC1CCCC1)c1cccc2c1C(=O)c1ccc(/C=C/c3ccccc3)cc1S2(=O)=O`, the Potency is reported as “inactive”. In the case of `Cc1occc1-c1nnc(SCC(=O)NC2CCCCC2)o1`, the Potency is reported as “inactive”. In the case of `CCCSc1ccc(-c2nn(-c3ccccc3)cc2/C=C(/C#N)C(=O)NCCCOC)cc1`, the Potency is reported as “inactive”. With `Cc1ccc(Cl)cc1NC(=O)c1ccccn1` the Potency was “inactive”. In the case of `O=C1/C(=C/Nc2nnc(CCCO)[nH]2)c2ccccc2C(=O)N1c1ccccc1Cl`, the Potency is reported as “inactive”. For `Cc1cc(C(C)(C)C)n2nc(C)c(-c3ccccc3)c2n1`, the Potency was “inactive”. For `Cc1ccc(C)c(N2CCN(C(=O)CCC(=O)Nc3ccc4nc(N5CCCCC5)cc(C)c4c3)CC2)c1`, the Potency was “inactive”. In the case of `CC(=O)NCCNC(=O)c1ccc(Sc2ccccc2)c([N+](=O)[O-])c1`, the Potency is reported as “inactive”. In the case of `Cc1ccccc1NS(=O)(=O)c1nnc(NC(=O)c2ccccc2C)s1`, the Potency is reported as “inactive”. For `C=CCNc1nc2ccccc2nc1NS(=O)(=O)c1ccc(F)cc1`, the Potency was “inactive”. For `Cc1nn(C(C)C(=O)NCC2CCCO2)c(C)c1[N+](=O)[O-]` (configuration not stated), the Potency was “inactive”. With `CC(=O)/N=c1\c(C#N)cc2c(=O)n3cccc(C)c3nc2n1Cc1ccco1` the Potency was “inactive”. In the case of `CCN(c1ccccc1)S(=O)(=O)c1ccc(Cl)c(C(=O)N2CCCC2)c1`, the Potency is reported as “inactive”. With `O=C1c2ccccc2-c2ccc(C(=O)N3CCCCC3)cc21` the Potency was “inactive”. `CN1C(=O)c2ccccc2N(C)C1c1ccccc1Cl` (configuration not stated) was tested, and the Potency was “inactive”. With `CSc1nsc(SCC(=O)NCc2ccc(C)cc2)n1` the Potency was “inactive”. With `O=c1c2ccccc2[nH]c2ccccc12` the Potency was “inactive”. In the case of `COc1ccc(C2=CC(c3cccc(OC)c3)n3nnnc3N2)cc1` (configuration not stated), the Potency is reported as “inactive”. For `CC(=O)Nc1ccc(O)c(-c2nc3ccccc3s2)c1`, the Potency was “inactive”. For `Cc1ccc(-c2nnn3c2nc(NCCc2ccc(S(N)(=O)=O)cc2)c2ccccc23)cc1`, the Potency was “inactive”. With `CCN(Cc1ccncc1)C(=S)Nc1ccccc1C` the Potency was “inactive”. With `Cc1ccc(NC(=S)N/N=C/c2ccc([N+](=O)[O-])s2)cc1` the Potency was 39.8 µM (active). With `O=C(CCCCCn1c(=S)[nH]c2ccc(N3CCOCC3)cc2c1=O)NCCc1ccccc1` the Potency was “inactive”. `Nc1c(Cl)cc(-c2nc3cc(C(=O)NCCO)ccc3c(O)c2O)cc1Cl` was tested, and the Potency was “inactive”. In the case of `C=CCc1cc(/C=C2\C(=N)N3N=C(CC(=O)N4CCOCC4)SC3=NC2=O)cc(OC)c1O`, the Potency is reported as “inactive”. In the case of `CN1CCN(/N=C/c2ccc(-c3ccc([N+](=O)[O-])cc3Cl)o2)CC1`, the Potency is reported as “inactive”. With `COc1ccc(-c2cc(C(F)(F)F)n3ncc(C(=O)N4CCCCC4c4cccnc4)c3n2)cc1` (configuration not stated) the Potency was “inactive”. In the case of `O=C(CN1C(=O)COc2ccc(S(=O)(=O)NC3CCCC3)cc21)Nc1ccc(Cl)cc1`, the Potency is reported as 44.7 µM (active). In the case of `CCCNC(=O)Cn1c(=O)/c(=C\c2ccc(-c3ccc([N+](=O)[O-])cc3)o2)s/c1=C\C(=O)C(C)(C)C`, the Potency is reported as “inactive”. For `FC(F)(F)c1nnc(-c2ccccc2)nc1Sc1ccc(Cl)cc1`, the Potency was 35.5 µM (active). With `CCCCC[C@@H](C)N1C[C@@H](COCc2ccccc2)Oc2cc(N3CC[C@H](N(C)C)C3)ccc2S1(=O)=O` the Potency was 31.6 µM (active). With `CC(CNC(=O)c1cc(COc2ccc3ncccc3c2)on1)c1ccccc1` (configuration not stated) the Potency was 44.7 µM (active). In the case of `O=C(NCc1ccco1)c1cc(NS(=O)(=O)c2cccc([N+](=O)[O-])c2)ccc1O`, the Potency is reported as “inactive”. For `CCOc1ccc(CCN2C(=O)C(=O)N([C@@H](CC(C)C)CN3CCC[C@@H]3CN3C(=O)C(=O)NC[C@@H]3CC(C)C)C[C@@H]2Cc2ccccc2)cc1`, the Potency was 12.6 µM (active). For `O=c1[nH]c(=O)c2nc(-c3ccc(Cl)cc3)cnc2[nH]1`, the Potency was “inactive”. In the case of `CC(C)=CC(=O)N1CCC(N2CCC(C(=O)N3CCOCC3)CC2)CC1`, the Potency is reported as “inactive”. `CN(C)CCCn1c(N)c(C#N)c2nc3ccccc3nc21` was tested, and the Potency was “inactive”. In the case of `COc1cccc(-n2cnnc2S)c1`, the Potency is reported as “inactive”. `COc1ccccc1NC(=O)/C=C/C(N)=O` was tested, and the Potency was 39.8 µM (active). `CN(C)CC(CCC(CN(C)C)C(O)(c1ccccc1)c1ccccc1)C(O)(c1ccccc1)c1ccccc1` (configuration not stated) was tested, and the Potency was 28.2 µM (active). In the case of `CC(=O)Nc1ccc(OS(=O)(=O)c2cc(Cl)ccc2C)cc1`, the Potency is reported as “inactive”. With `COc1ccc(-c2oc3ccccc3c(=O)c2OC(C)=O)cc1` the Potency was “inactive”. With `COc1ccc(/C=N/n2cnc3c4cc(C)ccc4nc-3c2O)cc1CN1CCCC1` the Potency was 39.8 µM (active). With `Clc1cccc(N/N=C/c2ccc(N3CCOCC3)s2)c1` the Potency was 39.8 µM (active). For `CCN(CC)CCNS(=O)(=O)c1ccc2c3c(cccc13)C(=O)N2`, the Potency was “inactive”. For `CC=Cc1cc2c(c(=O)o1)C(=O)C(O)C(C)O2` (configuration not stated), the Potency was 29.9 µM (active). With `CCCCOc1c(C(=O)Nc2ccccc2)nnn1-c1ccccc1` the Potency was “inactive”. With `CC(=O)N1CCN(S(=O)(=O)c2ccc(F)c(Cl)c2)CC1` the Potency was “inactive”. `O=C(Cc1csc(Nc2nc(S)nc3ccccc23)n1)N1CCN(c2cccc(Cl)c2)CC1` was tested, and the Potency was “inactive”. For `Cc1ccc(S(=O)(=O)Nc2nc3n(n2)C(c2ccc(F)cc2)C=C(c2ccccc2)N3)cc1` (configuration not stated), the Potency was “inactive”. For `COc1cc(C(=O)NN=C(S)Nc2ccc(S(N)(=O)=O)cc2)cc(OC)c1OC`, the Potency was “inactive”. `Cc1c(CC(=O)NCc2ccccc2Cl)c(=O)oc2cc(O)ccc12` was tested, and the Potency was “inactive”. With `CC(C)(C)c1ccc(SC2=C[C@@]3(O)CC[C@@H](O)[C@@](Sc4ccc(C(C)(C)C)cc4)(C2=O)[C@H]3O)cc1` the Potency was 25.1 µM (active). `O=C(Cn1sc2ccccc2c1=O)Nc1ccccc1` was tested, and the Potency was 39.8 µM (active). `Cc1cc2cc(C#N)c(NCCN=C(S)NCCCN3CCOCC3)nc2cc1C` was tested, and the Potency was “inactive”. In the case of `O=c1c(O)c(-c2ccccc2)oc2ccccc12`, the Potency is reported as “inactive”. `O=C1[C@H]2C(c3ccccc3)=NN(c3ccccc3)[C@H]2C(=O)N1c1ccccc1` was tested, and the Potency was “inactive”. For `CCOC(=O)c1cc2c(=O)n3ccccc3nc2n(Cc2ccco2)/c1=N/C(=O)c1cccc(OC)c1`, the Potency was “inactive”. For `COc1cccc(C(=O)NNS(=O)(=O)c2ccccc2)c1`, the Potency was “inactive”. For `Clc1ccc(-n2nnnc2Sc2ncnc3sccc23)cc1`, the Potency was 20 µM (active). In the case of `CCc1cc2c(C)cc(=O)oc2cc1OC(=O)C1CCCN1C(=O)OC(C)(C)C` (configuration not stated), the Potency is reported as “inactive”. For `Cc1nc2nc(C)n(CCN3CCOCC3)c(=O)c2c(-c2cccc([N+](=O)[O-])c2)c1C(=O)CCCCCCCCCCN1CCC(c2ccccc2)(c2ccccc2)CC1`, the Potency was 13.4 µM (active). With `Fc1ccc(C2CC(c3cccs3)=NN2c2ccccc2)cc1` (configuration not stated) the Potency was “inactive”. With `CN(Cc1ccc(Cl)s1)C(=O)CCl` the Potency was 23.8 µM (active). With `O=C(NCCN1C(=O)S/C(=C\c2ccc(Cl)c([N+](=O)[O-])c2)C1=O)C1=COCCO1` the Potency was 25.1 µM (active). For `C=C1CC2(OC1=O)c1ccccc1CCc1ccccc12`, the Potency was 5.97 µM (active). With `O=[N+]([O-])c1ccc(N(c2ccccc2)c2ccccc2)cc1` the Potency was “inactive”. With `Cn1c(SC2=CS(=O)(=O)c3ccccc32)nc2ccccc21` the Potency was 15.8 µM (active). `Cc1sc2ncnc(N/N=C/c3cccc(O)c3)c2c1C` was tested, and the Potency was “inactive”. For `Cc1ccccc1CS(=O)(=O)c1ncc(Cl)c(C(=O)Nc2ccc(F)cc2)n1`, the Potency was 10 µM (active). For `CC1CCN(c2ccc3c(c2)S(=O)(=O)c2ccccc2C3=O)CC1`, the Potency was “inactive”. For `Cc1cccn2c(=O)c3cc(C(=O)NC4CCCC4)c(=N)n(C4CCCC4)c3nc12`, the Potency was “inactive”. For `Brc1ccc(C2=CC(c3ccco3)n3nnnc3N2)cc1` (configuration not stated), the Potency was “inactive”. For `CC1(C)CC(=O)c2cnc(N3CCc4ccccc43)nc2C1`, the Potency was “inactive”. `CCN1CCN(Cc2ccc(NC(=O)c3ccc(C)c(NC(=O)c4cncc(-c5cccs5)c4)c3)cc2C(F)(F)F)CC1` was tested, and the Potency was 20 µM (active). For `O=C(c1ccc(Cl)cc1)C(CN1CCCCC1)c1ccccc1` (configuration not stated), the Potency was 31.6 µM (active). `Cc1ccc(S(=O)(=O)c2c(N)n(-c3ccccc3)c3nc4ccccc4nc23)cc1` was tested, and the Potency was “inactive”. For `Nc1c(S(=O)(=O)c2ccccc2)c2nc3ccccc3nc2n1/N=C/c1cccc(O)c1`, the Potency was 39.8 µM (active). `Nc1c(C(=O)N2CCCC2)sc2nc(-c3ccccc3)ccc12` was tested, and the Potency was “inactive”. In the case of `Cc1cccc(NC(=O)c2[nH]cnc2C(=O)N[C@@H](Cc2ccccc2)C(=O)OC(C)(C)C)c1`, the Potency is reported as 39.8 µM (active). With `Cc1cccn2c(Nc3ccc4c(c3)OCCO4)c(-c3ccc(Br)o3)nc12` the Potency was 39.8 µM (active).
